Where a chain is given by its changes, count along the chain named.
What was measured:
Test in all cases: PBM; 200 nM protein, PBS
Settings in all cases: dsDNA, one strand shown
[1] = biological target: HESX1 (Homo sapiens, UniProt Q9UBX0 95-180, R165K)
[2] = biological target: CRX (Homo sapiens, UniProt O43186 26-111)
[3] = biological target: T1, PAX4 (Homo sapiens, UniProt O43316 9-242, R200K)
T1 sequence: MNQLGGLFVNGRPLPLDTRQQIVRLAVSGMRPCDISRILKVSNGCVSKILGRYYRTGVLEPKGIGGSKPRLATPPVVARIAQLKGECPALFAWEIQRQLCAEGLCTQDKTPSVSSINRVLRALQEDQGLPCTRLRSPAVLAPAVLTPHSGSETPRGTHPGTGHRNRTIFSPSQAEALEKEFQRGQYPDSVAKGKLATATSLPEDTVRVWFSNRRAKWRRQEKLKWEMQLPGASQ

[4] = biological target: T2, PAX4 (Homo sapiens, UniProt O43316 9-242)
T2 sequence: T1 sequence with K192R

[5] = biological target: HESX1 (Homo sapiens, UniProt Q9UBX0 95-180)
[6] = biological target: CRX (Homo sapiens, UniProt O43186 26-111, E42D)
[7] = biological target: T3, PAX4 (Homo sapiens, UniProt O43316 9-242, R200Q)
T3 sequence: T1 sequence with K192Q

[8] = biological target: T4, PAX4 (Homo sapiens, UniProt O43316 9-242, F177V)
T4 sequence: T1 sequence with F169V, K192R

[9] = biological target: T5, PAX4 (Homo sapiens, UniProt O43316 9-242, F177Y)
T5 sequence: T1 sequence with F169Y, K192R

[10] = biological target: HESX1 (Homo sapiens, UniProt Q9UBX0 95-180, R109Q)
[11] = biological target: HESX1 (Homo sapiens, UniProt Q9UBX0 95-180, P111T)
[12] = biological target: HESX1 (Homo sapiens, UniProt Q9UBX0 95-180, F115L)
[13] = biological target: T6, PAX4 (Homo sapiens, UniProt O43316 9-242, R227W)
T6 sequence: T1 sequence with K192R, R219W

[14] = biological target: CRX (Homo sapiens, UniProt O43186 26-111, R41L)
[15] = biological target: T7, SIX6 (Homo sapiens, UniProt O95475 114-200, L167I)
T7 sequence: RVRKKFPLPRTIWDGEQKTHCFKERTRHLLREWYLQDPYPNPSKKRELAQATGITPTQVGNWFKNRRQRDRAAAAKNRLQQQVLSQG

[16] = biological target: HOXC9 (Homo sapiens, UniProt P31274 178-260, K195R)
[17] = biological target: T8, SIX6 (Homo sapiens, UniProt O95475 114-200, L143V)
T8 sequence: T7 sequence with L30V, I54L

[18] = biological target: T9, SIX6 (Homo sapiens, UniProt O95475 114-200, H141N)
T9 sequence: T7 sequence with H28N, I54L

[19] = biological target: T10, SIX6 (Homo sapiens, UniProt O95475 114-200, T165P)
T10 sequence: T7 sequence with T52P, I54L

[20] = biological target: T11, SIX6 (Homo sapiens, UniProt O95475 114-200, L167M)
T11 sequence: T7 sequence with I54M

[21] = biological target: T12, SIX6 (Homo sapiens, UniProt O95475 114-200, L143M)
T12 sequence: T7 sequence with L30M, I54L

[22] = biological target: T13, SIX6 (Homo sapiens, UniProt O95475 114-200, L143I)
T13 sequence: T7 sequence with L30I, I54L

[23] = biological target: T14, SIX6 (Homo sapiens, UniProt O95475 114-200, T165G)
T14 sequence: T7 sequence with T52G, I54L

[24] = biological target: HOXA2 (Homo sapiens, UniProt O43364 129-215, R185T)
[25] = biological target: T15, SIX6 (Homo sapiens, UniProt O95475 114-200, T139Q)
T15 sequence: T7 sequence with T26Q, I54L

[26] = biological target: HOXC9 (Homo sapiens, UniProt P31274 178-260)
[27] = biological target: T16, SIX6 (Homo sapiens, UniProt O95475 114-200, T165A)
T16 sequence: T7 sequence with T52A, I54L

[28] = biological target: HOXC9 (Homo sapiens, UniProt P31274 178-260, R193K)
[29] = biological target: HOXA2 (Homo sapiens, UniProt O43364 129-215, R185K)
[30] = biological target: T17, SIX6 (Homo sapiens, UniProt O95475 114-200, L167V)
T17 sequence: T7 sequence with I54V

[31] = biological target: T18, SIX6 (Homo sapiens, UniProt O95475 114-200)
T18 sequence: T7 sequence with I54L

[32] = biological target: T19, SIX6 (Homo sapiens, UniProt O95475 114-200, T165I)
T19 sequence: T7 sequence with T52I, I54L

[33] = biological target: HOXC9 (Homo sapiens, UniProt P31274 178-260, R222W)
[34] = biological target: HOXA2 (Homo sapiens, UniProt O43364 129-215, Y150S)
[35] = biological target: HOXA2 (Homo sapiens, UniProt O43364 129-215)
HOXA2 (Homo sapiens, UniProt O43364 129-215), sequence (O43364 129-215): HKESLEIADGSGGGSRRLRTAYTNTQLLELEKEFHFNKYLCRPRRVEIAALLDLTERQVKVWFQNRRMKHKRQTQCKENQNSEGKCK

HESX1 (Homo sapiens, UniProt Q9UBX0 95-180, R109Q), sequence (Q9UBX0 95-180 R109Q): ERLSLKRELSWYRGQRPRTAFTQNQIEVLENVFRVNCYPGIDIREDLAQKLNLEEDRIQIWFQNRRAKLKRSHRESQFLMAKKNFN
HESX1 (Homo sapiens, UniProt Q9UBX0 95-180, F115L), sequence (Q9UBX0 95-180 F115L): as the sequence (Q9UBX0 95-180 R109Q) above, with Q15R, F21L counted along it
HESX1 (Homo sapiens, UniProt Q9UBX0 95-180), sequence (Q9UBX0 95-180): as the sequence (Q9UBX0 95-180 R109Q) above, with Q15R counted along it
HESX1 (Homo sapiens, UniProt Q9UBX0 95-180, R165K), sequence (Q9UBX0 95-180 R165K): as the sequence (Q9UBX0 95-180 R109Q) above, with Q15R, R71K counted along it
HESX1 (Homo sapiens, UniProt Q9UBX0 95-180, P111T), sequence (Q9UBX0 95-180 P111T): as the sequence (Q9UBX0 95-180 R109Q) above, with Q15R, P17T counted along it
HOXA2 (Homo sapiens, UniProt O43364 129-215, R185T), sequence (O43364 129-215 R185T): as the sequence (O43364 129-215) above, with R57T counted along it
HOXA2 (Homo sapiens, UniProt O43364 129-215, Y150S), sequence (O43364 129-215 Y150S): as the sequence (O43364 129-215) above, with Y22S counted along it
HOXC9 (Homo sapiens, UniProt P31274 178-260), sequence (P31274 178-260): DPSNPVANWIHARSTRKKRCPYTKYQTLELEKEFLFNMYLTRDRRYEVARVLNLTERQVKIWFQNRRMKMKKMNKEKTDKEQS
HOXA2 (Homo sapiens, UniProt O43364 129-215, R185K), sequence (O43364 129-215 R185K): as the sequence (O43364 129-215) above, with R57K counted along it
CRX (Homo sapiens, UniProt O43186 26-111, E42D), sequence (O43186 26-111 E42D): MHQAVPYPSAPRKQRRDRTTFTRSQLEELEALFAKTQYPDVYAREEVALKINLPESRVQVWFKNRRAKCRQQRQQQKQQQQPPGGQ
HOXC9 (Homo sapiens, UniProt P31274 178-260, R193K), sequence (P31274 178-260 R193K): as the sequence (P31274 178-260) above, with R16K counted along it
HOXC9 (Homo sapiens, UniProt P31274 178-260, K195R), sequence (P31274 178-260 K195R): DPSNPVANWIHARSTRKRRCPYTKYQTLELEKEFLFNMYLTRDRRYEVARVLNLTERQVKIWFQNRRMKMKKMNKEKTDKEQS
CRX (Homo sapiens, UniProt O43186 26-111), sequence (O43186 26-111): as the sequence (O43186 26-111 E42D) above, with D17E counted along it
HOXC9 (Homo sapiens, UniProt P31274 178-260, R222W), sequence (P31274 178-260 R222W): as the sequence (P31274 178-260) above, with R45W counted along it
CRX (Homo sapiens, UniProt O43186 26-111, R41L), sequence (O43186 26-111 R41L): as the sequence (O43186 26-111 E42D) above, with R16L, D17E counted along it

For AGAGCGCG, which binding signal [1] is on record?
Its binding signal is 6.51 upbm affinity estimate (log intensity, higher = more binding, comparable within an allelic series).

And the binding signal [2]?
The binding signal was 8.2 upbm affinity estimate (log intensity, higher = more binding, comparable within an allelic series).

And the binding signal [3]?
Its binding signal is 9.35 upbm affinity estimate (log intensity, higher = more binding, comparable within an allelic series).

What about the binding signal [4] of the same sequence?
The binding signal was 9.24 upbm affinity estimate (log intensity, higher = more binding, comparable within an allelic series).

And the binding signal [5]?
The binding signal was 6.38 upbm affinity estimate (log intensity, higher = more binding, comparable within an allelic series).

What about the binding signal [6] of the same sequence?
Its binding signal is 8.22 upbm affinity estimate (log intensity, higher = more binding, comparable within an allelic series).

What about the binding signal [7] of the same sequence?
The binding signal was 9.35 upbm affinity estimate (log intensity, higher = more binding, comparable within an allelic series).

What about the binding signal [8] of the same sequence?
Its binding signal is 9.32 upbm affinity estimate (log intensity, higher = more binding, comparable within an allelic series).

And the binding signal [9]?
Its binding signal is 9.31 upbm affinity estimate (log intensity, higher = more binding, comparable within an allelic series).

And the binding signal [10]?
The binding signal was 6.56 upbm affinity estimate (log intensity, higher = more binding, comparable within an allelic series).

What about the binding signal [11] of the same sequence?
The binding signal was 6.61 upbm affinity estimate (log intensity, higher = more binding, comparable within an allelic series).

What about the binding signal [12] of the same sequence?
The binding signal was 6.46 upbm affinity estimate (log intensity, higher = more binding, comparable within an allelic series).

What about the binding signal [13] of the same sequence?
Its binding signal is 9.39 upbm affinity estimate (log intensity, higher = more binding, comparable within an allelic series).

And the binding signal [14]?
Its binding signal is 8.22 upbm affinity estimate (log intensity, higher = more binding, comparable within an allelic series).

For GCCAGACC, which binding signal [1] is on record?
The binding signal was 6.33 upbm affinity estimate (log intensity, higher = more binding, comparable within an allelic series).

And the binding signal [15]?
The binding signal was 9.01 upbm affinity estimate (log intensity, higher = more binding, comparable within an allelic series).

And the binding signal [16]?
The binding signal was 9.5 upbm affinity estimate (log intensity, higher = more binding, comparable within an allelic series).

What about the binding signal [17] of the same sequence?
The binding signal was 8.79 upbm affinity estimate (log intensity, higher = more binding, comparable within an allelic series).

And the binding signal [3]?
Its binding signal is 9.2 upbm affinity estimate (log intensity, higher = more binding, comparable within an allelic series).

What about the binding signal [18] of the same sequence?
The binding signal was 9.01 upbm affinity estimate (log intensity, higher = more binding, comparable within an allelic series).

What about the binding signal [19] of the same sequence?
Its binding signal is 8.91 upbm affinity estimate (log intensity, higher = more binding, comparable within an allelic series).

And the binding signal [4]?
Its binding signal is 9.05 upbm affinity estimate (log intensity, higher = more binding, comparable within an allelic series).

And the binding signal [20]?
Its binding signal is 9.01 upbm affinity estimate (log intensity, higher = more binding, comparable within an allelic series).

And the binding signal [21]?
Its binding signal is 8.95 upbm affinity estimate (log intensity, higher = more binding, comparable within an allelic series).

What about the binding signal [22] of the same sequence?
The binding signal was 8.96 upbm affinity estimate (log intensity, higher = more binding, comparable within an allelic series).

And the binding signal [23]?
Its binding signal is 9.08 upbm affinity estimate (log intensity, higher = more binding, comparable within an allelic series).

And the binding signal [5]?
The binding signal was 6.38 upbm affinity estimate (log intensity, higher = more binding, comparable within an allelic series).

And the binding signal [24]?
The binding signal was 7.3 upbm affinity estimate (log intensity, higher = more binding, comparable within an allelic series).

And the binding signal [25]?
The binding signal was 9.06 upbm affinity estimate (log intensity, higher = more binding, comparable within an allelic series).

What about the binding signal [26] of the same sequence?
The binding signal was 9.48 upbm affinity estimate (log intensity, higher = more binding, comparable within an allelic series).

What about the binding signal [27] of the same sequence?
Its binding signal is 9.03 upbm affinity estimate (log intensity, higher = more binding, comparable within an allelic series).

What about the binding signal [7] of the same sequence?
Its binding signal is 9.35 upbm affinity estimate (log intensity, higher = more binding, comparable within an allelic series).

What about the binding signal [28] of the same sequence?
The binding signal was 9.46 upbm affinity estimate (log intensity, higher = more binding, comparable within an allelic series).

And the binding signal [29]?
Its binding signal is 10.5 upbm affinity estimate (log intensity, higher = more binding, comparable within an allelic series).

And the binding signal [8]?
The binding signal was 9.2 upbm affinity estimate (log intensity, higher = more binding, comparable within an allelic series).

What about the binding signal [30] of the same sequence?
Its binding signal is 8.94 upbm affinity estimate (log intensity, higher = more binding, comparable within an allelic series).

And the binding signal [9]?
The binding signal was 9.19 upbm affinity estimate (log intensity, higher = more binding, comparable within an allelic series).

And the binding signal [10]?
Its binding signal is 6.33 upbm affinity estimate (log intensity, higher = more binding, comparable within an allelic series).

And the binding signal [31]?
Its binding signal is 9.02 upbm affinity estimate (log intensity, higher = more binding, comparable within an allelic series).

And the binding signal [32]?
Its binding signal is 8.93 upbm affinity estimate (log intensity, higher = more binding, comparable within an allelic series).

And the binding signal [11]?
Its binding signal is 6.36 upbm affinity estimate (log intensity, higher = more binding, comparable within an allelic series).

And the binding signal [33]?
The binding signal was 9.66 upbm affinity estimate (log intensity, higher = more binding, comparable within an allelic series).

What about the binding signal [12] of the same sequence?
Its binding signal is 6.43 upbm affinity estimate (log intensity, higher = more binding, comparable within an allelic series).

And the binding signal [13]?
Its binding signal is 9.26 upbm affinity estimate (log intensity, higher = more binding, comparable within an allelic series).

What about the binding signal [34] of the same sequence?
The binding signal was 10.4 upbm affinity estimate (log intensity, higher = more binding, comparable within an allelic series).

And the binding signal [35]?
Its binding signal is 7.38 upbm affinity estimate (log intensity, higher = more binding, comparable within an allelic series).

Source: paper PMC11006913
